Measurements as given in PubChem BioAssay (NCATS).
Results filed as inconclusive are left out. Active and inactive are the calls of the source. Unless noted, calls follow the shape of the dose curve; as a rule, active = well fitted curve in the direction sought with a large enough effect; inconclusive = small, poorly fitted or top-dose-only effect, or another doubt; inactive = no such curve, though single readings can be large; an effect the other way counts as inactive or inconclusive.

Legend:
[1] = molecular target: Transient receptor potential cation channel subfamily V member 1 (Homo sapiens) (UniProt Q8NER1); experiment: HTS Assay for Compounds that Act as Enhancers of the Vanilloid Receptor 1 (AID 488979); also: 0% is about no effect
Outline: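 TRPV1 cells loaded with Fluo-8 calcium dye; compound added and Ca2+ signal (ex 480/em 520 nm) followed 3 min, then capsaicin at EC20 added and read 2 more min to detect enhancement.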

[2] = molecular target: Thyrotropin-releasing hormone receptor (Homo sapiens) (UniProt P34981); experiment: qHTS for Small Molecule Agonists and Allosteric Enhancers of Human TRH Receptor: Validation Screen for Agonists (AID 493127;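 active = calcium activation more than 3 SD above the typical response in the agonist read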;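 also: intracellular calcium rise by fluo-8 fluorescence before TRH EC20 addition; 0% is about no effect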); conditions: TRH receptor agonist cell assay; at 2 µM; stronger effect = higher value
Outline: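 Compounds are added by online pintool to dye-loaded TRHR cells while fluorescence is recorded every second. A rise in calcium signal during the agonist read marks activation; a later 10 nM TRH addition (EC20) serves the separate enhancer mode.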

[3] = molecular target: Galactokinase (Homo sapiens) (UniProt P51570); experiment: qHTS Validation Assay for Inhibitors of Human Galactokinase (GALK) (AID 493189); also: 0% is about no effect
Outline: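 5 nM GALK / 100 uM galactose / 35 uM ATP, 20 mM HEPES pH8.0, 5 mM MgCl2, 60 mM NaCl, 1 mM DTT, 0.01% BSA (final). RT 1 h; Kinase-Glo Plus luminescence.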

[4] = Inducers of the Endoplasmic Reticulum Stress Response (ERSR) in human glioma: Validation (AID 504836); also: 0% is about no effect
Outline: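 Stably transfected U87-MG glioma cells carrying a GRP78-based luciferase sensor; 16 h compound incubation. Luminescence end-point read 10 min after Bright-Glo addition at room temperature.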

[5] = Validation screen for small molecules that induce DNA re-replication in SW480 colon adenocarcinoma cells (AID 504364); also: 0% is about no effect
Outline: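 Image-based qHTS: compounds were incubated with SW480 cells for 48 hr, nuclei stained with Hoechst, and per-nucleus fluorescence intensity scanned to flag cells with excess DNA content.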

[6] = molecular target: Thyrotropin receptor (Homo sapiens) (UniProt P16473); experiment: qHTS Assay for Antagonists of the Thyroid Stimulating Hormone Receptor (AID 488980); also: series mostly up to about 58 µM; 0% is about no effect
Outline: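 Readout is cAMP by HTRF competition between cellular cAMP and cAMP-d2 for a cryptate-labelled antibody. Antagonism was assessed in TSHR-transfected HEK293 cells stimulated with 4 nM TSH (EC80, final) in the presence of RO 20-1724.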

[7] = molecular target: ATP-dependent 6-phosphofructokinase (Trypanosoma brucei brucei) (UniProt O15648); experiment: qHTS Assay to Find Inhibitors of T. brucei phosphofructokinase: hit validation (AID 492961); also: potency is read from the fitted curve at half-maximal effect
Outline: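 Compounds titrated; %activity normalized to 0x and 1x enzyme controls, curve-fitted. Readout: ADP-Glo luminescence after 45 min room-temperature reaction of 1.25 nM PFK, 0.1 mM ATP, 0.5 mM F6P, pH 8.0.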

[8] = molecular target: Tyrosyl-DNA phosphodiesterase 1 (Homo sapiens) (UniProt Q9NUW8); experiment: Confirmation Assay for Inhibitors of Tyrosyl-DNA Phosphodiesterase (TDP1) (AID 489007); conditions: recombinant human TDP1 enzymatic activity, dose-response; also: potency is read from the fitted curve at half-maximal effect; nearly all actives have a fitted effect of over 40% in size
Outline: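 Compounds are preincubated 15 min at room temperature with 1 nM recombinant human Tdp1. The reaction starts on adding 15 nM FITC-phosphotyrosine DNA substrate, runs 5 min, and is detected by AlphaScreen beads after 10 min.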

[9] = molecular target: D(1A) dopamine receptor (Homo sapiens) (UniProt P21728); experiment: HTS Assay for Allosteric Agonists of the Human D1 Dopamine Receptor: Primary Screen for Agonists (AID 488981); also: 0% is about no effect
Outline: (§1)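 Tetracycline-induced HEK293 Trex D1 cells with forced coupling to calcium, loaded with no-wash calcium dye; kinetic fluorescence read 180 s after compound addition for agonism, then a further 180 s after an EC20 dopamine challenge for potentiation.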

[10] = molecular target: D(1A) dopamine receptor (Homo sapiens) (UniProt P21728); experiment: HTS Assay for Allosteric Agonists of the Human D1 Dopamine Receptor: Primary Screen for Potentiators (AID 488982); also: 0% is about no effect
Outline: as §1

[11] = molecular target: D(1A) dopamine receptor (Homo sapiens) (UniProt P21728); experiment: HTS Assay for Allosteric Agonists of the Human D1 Dopamine Receptor: Primary Screen for Antagonists (AID 488983);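 also: calcium flux response to an EC80 dopamine challenge measured with no-wash dye; % is scaled to controls: 0 for no effect and ±100 for the full control effect; nearly all actives have a fitted effect of over 65% in size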
Outline: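 Kinetic fluorescence at 1 cycle/sec tracked intracellular calcium in force-coupled, tetracycline-inducible HEK293 T-REx D1 cells. Loss of response to an EC80 dopamine dose, given 180 s after compound, marked antagonists.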

[12] = Validation screen for small molecules that induce genotoxicity in human embryonic kidney (HEK293T) cells expressing luciferase-tagged ELG1 (AID 493106); also: 0% is about no effect
Outline: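 Cells were dispensed at 2,000 per well, then 23 nL compound or DMSO was pinned in. After 16 hr at 37 °C and 5% CO2, ONE-Glo reagent was added. Luciferase activity was measured following 30 min at room temperature.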

[13] = molecular target: ATPase family AAA domain-containing protein 5 (Homo sapiens) (UniProt Q96QE3); experiment: Validation screen for small molecules that inhibit ELG1-dependent DNA repair in human embryonic kidney (HEK293T) cells expressing luciferase-tagged ELG1 (AID 493107);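 also: cells co-treated with the DNA-damaging agent 5-fluorouridine alongside compound; series mostly up to about 46 µM; % is scaled to controls: 0 for no effect and ±100 for the full control effect; inhibitors lower the ELG1-luciferase luminescence signal; nearly all actives have a fitted effect of over 70% in size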
Outline: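 Cells are dispensed in 1536-well format, then 5-fluorouridine and compound are pinned in. After a 16 hr incubation at 37 °C and 5% CO2, ONE-Glo is added and luciferase measured on a CCD imager.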

[14] = Nrf2 qHTS screen for inhibitors: Validation (AID 493153; active = well fitted inhibition curve with a large enough effect in the main read-out, with a control signal flat, not every such curve was filed as active); conditions: Potency: luciferase luminescence; viability change: measured here: cytotoxicity max response
Outline: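 A549 ARE_Fluc, 5% FBS OPTI-MEM; cpd titration, 18-24 h, 37°C/5% CO2. Read 1: CellTiter-Fluor (Ex 405/Em 525), cytotox. Read 2: luciferase lum, Nrf2 activity.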

[15] = qHTS for Inhibitors of Cell Surface uPA Generation: Validation Assay (AID 493164);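 also: RAW 264.7 macrophage cells exposed to compound for 18 h; 0% is about no effect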
Outline: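 ATP-Lite luminescence read-out: ATP remains high when uPA activity-dependent LF translocation into the cytoplasm is blocked. RAW 264.7 cells, 18 h compound exposure at 37 C; 7-point titration, 2.45 nM to 38.3 uM final.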

[16] = molecular target: Peptidyl-prolyl cis-trans isomerase NIMA-interacting 1 (Homo sapiens) (UniProt Q13526); experiment: qHTS Validation Assay to Find Inhibitors of Pin1 (AID 504536; active = well fitted inhibition curve with a large enough effect in the polarisation, with a control signal flat, not every such curve was filed as active; the % refers to the polarisation;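 also: 0% = full Pin1 enzyme wells and -100% = no-enzyme wells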)
Outline: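 Fluorescence polarization competition: compounds (titration) displace HiFluor-488-labeled Pin1-1b peptide from Pin1 (0.3 uM final) in pH 7.5 HEPES buffer with DTT, 10 min at room temperature; %Activity normalized to no-enzyme wells, curves fitted.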

[17] = molecular target: Phosphoglycerate kinase, glycosomal (Trypanosoma brucei brucei) (UniProt P07378); experiment: qHTS Validation Assay to Find Inhibitors of Phosphoglycerate Kinase (AID 504547);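 also: control wells lack PGK and mark full inhibition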
Outline: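 Compounds are pinned into the substrate/PGK mixture, and GAPDH (100nM final) is added to start the reaction by producing 1,3-BPG. After 60 minutes at room temperature, Kinase-Glo Plus is added and luminescence is measured 10 minutes later.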

[18] = molecular target: phosphoglycerate mutase (Leishmania major) (UniProt Q4Q090); experiment: qHTS Validation Assay to Find Inhibitors of Phosphoglycerate Mutase (AID 504548); conditions: Potency: inhibition qHTS;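 also: end-point luminescence from Kinase-GloPlus after the PGAM reaction; series mostly up to about 58 µM; % is scaled to controls: 0 for no effect and ±100 for the full control effect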
Outline: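 Inhibition of L. major PGAM was assessed by Kinase-GloPlus luminescence following a 45-minute room-temperature reaction with enzyme at 1.25nM final.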

[19] = molecular target: Methanococcus maripaludis chaperonin (MmCpn) (UniProt Q6LX38); experiment: High-Throughput Screening for Modulators of Cytosolic Chaperonin Activity: MmCpn Primary Screen (AID 488978);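 also: 50 nM MmCpn enzyme hydrolysing 30 µM ATP at 37 °C; 0% is about no effect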
Outline: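 Steps: chaperonin 50 nM final; add compound, 5 min RT; start with ATP, 30 uM final; hold 10 min at 37C; add ADP Transcreener HTRF reagent, 5 min; read ex 320, em 590 and 665 nm.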

Sequence of ATPase family AAA domain-containing protein 5 (Homo sapiens) (Q96QE3 whole entry, looked up, the tested form may be a part): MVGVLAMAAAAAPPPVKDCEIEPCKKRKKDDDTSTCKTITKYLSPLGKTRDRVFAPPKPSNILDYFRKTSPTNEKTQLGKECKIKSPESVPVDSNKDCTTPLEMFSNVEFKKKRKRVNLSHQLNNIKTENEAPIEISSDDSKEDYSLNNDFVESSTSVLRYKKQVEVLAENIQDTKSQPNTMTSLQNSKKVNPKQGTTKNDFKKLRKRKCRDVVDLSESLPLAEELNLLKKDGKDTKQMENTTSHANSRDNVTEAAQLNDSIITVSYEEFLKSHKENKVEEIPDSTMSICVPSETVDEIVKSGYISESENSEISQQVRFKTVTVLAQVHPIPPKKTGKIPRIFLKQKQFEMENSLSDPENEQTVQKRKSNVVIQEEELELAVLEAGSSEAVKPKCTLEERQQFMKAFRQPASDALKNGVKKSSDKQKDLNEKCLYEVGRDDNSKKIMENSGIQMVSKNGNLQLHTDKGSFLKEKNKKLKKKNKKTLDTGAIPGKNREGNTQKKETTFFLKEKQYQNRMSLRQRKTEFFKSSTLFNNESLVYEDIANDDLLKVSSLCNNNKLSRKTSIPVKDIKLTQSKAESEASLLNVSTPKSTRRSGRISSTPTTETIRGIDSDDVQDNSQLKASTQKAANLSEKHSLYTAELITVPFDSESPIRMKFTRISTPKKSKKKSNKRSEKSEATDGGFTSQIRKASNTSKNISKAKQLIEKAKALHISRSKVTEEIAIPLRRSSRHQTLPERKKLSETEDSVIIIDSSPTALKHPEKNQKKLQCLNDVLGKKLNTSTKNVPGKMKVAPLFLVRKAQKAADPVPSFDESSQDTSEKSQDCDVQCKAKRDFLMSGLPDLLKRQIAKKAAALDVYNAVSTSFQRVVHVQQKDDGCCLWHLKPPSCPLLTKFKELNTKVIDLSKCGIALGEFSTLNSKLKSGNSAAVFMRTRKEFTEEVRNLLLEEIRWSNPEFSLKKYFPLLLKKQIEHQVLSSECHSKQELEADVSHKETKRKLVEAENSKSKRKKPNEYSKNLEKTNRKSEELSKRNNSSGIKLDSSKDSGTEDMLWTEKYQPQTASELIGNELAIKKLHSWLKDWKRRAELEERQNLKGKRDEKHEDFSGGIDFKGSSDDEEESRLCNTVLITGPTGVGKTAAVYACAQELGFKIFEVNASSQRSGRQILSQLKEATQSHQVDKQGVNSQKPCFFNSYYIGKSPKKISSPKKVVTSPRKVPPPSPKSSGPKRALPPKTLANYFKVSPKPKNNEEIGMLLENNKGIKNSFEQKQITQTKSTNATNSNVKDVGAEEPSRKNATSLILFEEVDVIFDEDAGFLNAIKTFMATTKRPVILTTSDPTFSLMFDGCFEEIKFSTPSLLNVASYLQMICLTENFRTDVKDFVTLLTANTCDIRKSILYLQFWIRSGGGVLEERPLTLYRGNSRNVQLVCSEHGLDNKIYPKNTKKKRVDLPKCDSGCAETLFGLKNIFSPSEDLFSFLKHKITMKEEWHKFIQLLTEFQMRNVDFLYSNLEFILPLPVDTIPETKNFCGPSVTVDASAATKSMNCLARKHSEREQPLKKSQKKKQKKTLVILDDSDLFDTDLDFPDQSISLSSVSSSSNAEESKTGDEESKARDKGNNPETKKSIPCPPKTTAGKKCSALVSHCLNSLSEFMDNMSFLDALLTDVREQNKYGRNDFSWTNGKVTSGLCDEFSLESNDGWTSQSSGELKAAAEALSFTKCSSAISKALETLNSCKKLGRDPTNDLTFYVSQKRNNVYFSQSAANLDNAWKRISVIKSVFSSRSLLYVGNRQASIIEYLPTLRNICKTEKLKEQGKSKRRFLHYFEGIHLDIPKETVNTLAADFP
Sequence of phosphoglycerate mutase (Leishmania major) (Q4Q090 1-553): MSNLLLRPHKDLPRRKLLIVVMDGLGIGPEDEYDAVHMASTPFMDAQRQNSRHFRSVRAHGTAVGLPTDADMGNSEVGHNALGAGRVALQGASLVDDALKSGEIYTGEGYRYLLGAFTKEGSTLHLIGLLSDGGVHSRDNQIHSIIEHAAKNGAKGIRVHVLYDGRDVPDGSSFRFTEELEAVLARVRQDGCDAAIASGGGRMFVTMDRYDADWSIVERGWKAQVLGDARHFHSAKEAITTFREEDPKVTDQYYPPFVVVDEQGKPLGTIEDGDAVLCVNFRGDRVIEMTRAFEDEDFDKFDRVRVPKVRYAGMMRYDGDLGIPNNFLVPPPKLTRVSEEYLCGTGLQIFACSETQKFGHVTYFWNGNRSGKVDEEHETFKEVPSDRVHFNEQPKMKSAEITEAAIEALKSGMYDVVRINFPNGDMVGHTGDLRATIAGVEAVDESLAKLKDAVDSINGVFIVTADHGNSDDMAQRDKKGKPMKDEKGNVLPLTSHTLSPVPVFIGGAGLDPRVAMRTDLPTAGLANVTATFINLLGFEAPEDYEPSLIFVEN
Sequence of Thyrotropin-releasing hormone receptor (Homo sapiens) (P34981 whole entry, looked up): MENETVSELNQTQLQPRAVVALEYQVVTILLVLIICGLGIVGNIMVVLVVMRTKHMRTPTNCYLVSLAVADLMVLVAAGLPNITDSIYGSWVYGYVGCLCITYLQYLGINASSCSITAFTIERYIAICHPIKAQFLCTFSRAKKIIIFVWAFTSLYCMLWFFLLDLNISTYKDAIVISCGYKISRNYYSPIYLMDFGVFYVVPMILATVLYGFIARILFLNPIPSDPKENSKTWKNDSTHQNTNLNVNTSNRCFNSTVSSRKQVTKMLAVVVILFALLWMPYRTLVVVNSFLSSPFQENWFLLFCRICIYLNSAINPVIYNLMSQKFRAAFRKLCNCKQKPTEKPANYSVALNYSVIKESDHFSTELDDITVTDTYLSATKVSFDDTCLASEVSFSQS
Sequence of ATP-dependent 6-phosphofructokinase (Trypanosoma brucei brucei) (O15648 whole entry, looked up): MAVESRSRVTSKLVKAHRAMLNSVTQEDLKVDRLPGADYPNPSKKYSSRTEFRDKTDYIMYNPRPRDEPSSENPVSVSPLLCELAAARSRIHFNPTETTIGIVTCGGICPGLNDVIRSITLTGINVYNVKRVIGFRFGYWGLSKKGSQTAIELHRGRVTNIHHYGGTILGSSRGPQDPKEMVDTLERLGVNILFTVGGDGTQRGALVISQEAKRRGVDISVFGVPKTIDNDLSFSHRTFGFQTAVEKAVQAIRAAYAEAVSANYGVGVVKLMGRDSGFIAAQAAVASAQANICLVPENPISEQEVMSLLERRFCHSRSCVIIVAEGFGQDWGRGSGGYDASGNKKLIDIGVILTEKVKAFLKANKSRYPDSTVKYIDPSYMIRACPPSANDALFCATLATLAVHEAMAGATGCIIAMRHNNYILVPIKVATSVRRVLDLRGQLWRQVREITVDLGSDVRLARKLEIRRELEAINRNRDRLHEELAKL
Sequence of Transient receptor potential cation channel subfamily V member 1 (Homo sapiens) (Q8NER1 whole entry, looked up): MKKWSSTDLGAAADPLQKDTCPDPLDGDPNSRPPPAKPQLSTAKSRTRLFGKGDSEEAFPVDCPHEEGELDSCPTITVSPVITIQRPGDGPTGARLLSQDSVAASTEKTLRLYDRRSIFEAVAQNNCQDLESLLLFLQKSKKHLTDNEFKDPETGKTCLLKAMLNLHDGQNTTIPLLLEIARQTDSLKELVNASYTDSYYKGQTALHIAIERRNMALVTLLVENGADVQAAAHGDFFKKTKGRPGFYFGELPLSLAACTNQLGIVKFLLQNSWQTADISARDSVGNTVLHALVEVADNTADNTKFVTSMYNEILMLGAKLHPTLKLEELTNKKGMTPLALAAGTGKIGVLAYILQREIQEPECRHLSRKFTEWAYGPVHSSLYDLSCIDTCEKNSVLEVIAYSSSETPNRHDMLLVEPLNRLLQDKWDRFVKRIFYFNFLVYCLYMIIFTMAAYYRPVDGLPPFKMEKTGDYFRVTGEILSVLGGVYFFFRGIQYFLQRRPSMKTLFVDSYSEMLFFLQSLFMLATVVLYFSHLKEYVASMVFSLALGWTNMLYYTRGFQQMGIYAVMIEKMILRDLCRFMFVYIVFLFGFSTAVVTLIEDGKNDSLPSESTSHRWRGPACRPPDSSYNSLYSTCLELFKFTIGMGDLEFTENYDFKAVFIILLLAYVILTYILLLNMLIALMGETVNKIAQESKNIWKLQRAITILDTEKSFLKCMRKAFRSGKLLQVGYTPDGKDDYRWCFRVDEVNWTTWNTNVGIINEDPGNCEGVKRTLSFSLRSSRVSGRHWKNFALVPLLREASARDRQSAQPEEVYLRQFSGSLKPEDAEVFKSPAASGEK
Sequence of Thyrotropin receptor (Homo sapiens) (P16473 whole entry, looked up): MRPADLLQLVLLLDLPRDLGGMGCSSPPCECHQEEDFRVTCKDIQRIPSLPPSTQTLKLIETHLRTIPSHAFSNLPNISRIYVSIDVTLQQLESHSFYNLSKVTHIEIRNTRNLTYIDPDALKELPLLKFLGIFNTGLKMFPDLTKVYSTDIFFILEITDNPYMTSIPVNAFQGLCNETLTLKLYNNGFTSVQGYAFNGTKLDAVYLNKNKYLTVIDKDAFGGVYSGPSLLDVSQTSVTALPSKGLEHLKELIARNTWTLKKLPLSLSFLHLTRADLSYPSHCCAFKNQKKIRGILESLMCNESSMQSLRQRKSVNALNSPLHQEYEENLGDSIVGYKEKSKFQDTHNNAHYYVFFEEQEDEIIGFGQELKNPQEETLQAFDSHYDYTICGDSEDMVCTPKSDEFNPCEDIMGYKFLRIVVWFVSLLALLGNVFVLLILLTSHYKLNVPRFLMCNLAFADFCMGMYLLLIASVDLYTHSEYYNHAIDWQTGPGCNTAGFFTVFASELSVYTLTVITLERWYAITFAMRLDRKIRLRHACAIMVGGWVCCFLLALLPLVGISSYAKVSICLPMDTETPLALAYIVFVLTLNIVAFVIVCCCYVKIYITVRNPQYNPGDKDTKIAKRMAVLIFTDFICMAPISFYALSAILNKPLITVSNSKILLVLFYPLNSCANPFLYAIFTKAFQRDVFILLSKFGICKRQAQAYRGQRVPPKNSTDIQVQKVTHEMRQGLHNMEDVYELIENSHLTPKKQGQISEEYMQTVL
Sequence of Peptidyl-prolyl cis-trans isomerase NIMA-interacting 1 (Homo sapiens) (Q13526 whole entry, looked up): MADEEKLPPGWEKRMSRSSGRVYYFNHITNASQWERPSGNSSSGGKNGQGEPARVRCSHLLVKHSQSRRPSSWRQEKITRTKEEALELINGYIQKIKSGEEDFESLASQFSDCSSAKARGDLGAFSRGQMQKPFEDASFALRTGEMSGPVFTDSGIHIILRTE

CC(C)CC(NP(=O)(O)O[C@@H]1O[C@@H](C)[C@H](O)[C@@H](O)[C@H]1O)C(=O)NC(Cc1c[nH]c2ccccc12)C(=O)O (stereo partly drawn)
inactive: outcome [1] | activation [2] 1.38% | outcome [3] | outcome [4]

COc1ccc2c(c1OC)C(=O)OC2C1c2cc3c(cc2CCN1C)OCO3 (stereo not drawn)
inactive: outcome [1] | activation [2] -4.69% | outcome [3]

CCN(CC)c1ncnc2c1ncn2[C@@H]1O[C@H](COP(=O)(O)OP(=O)(O)C(Br)(Br)P(=O)(O)O)[C@@H](O)[C@H]1O
inactive: outcome [1] | activation [2] 0.312% | outcome [3] | Potency [5]

CNC(=O)OCC[N+](C)(C)C
inactive: outcome [1] | outcome [6] | Potency [7] | activation [2] -0.438% | outcome [3] | Potency [5]

F/C(COc1ccc2c(c1)[nH]c1ccccc12)=C1/CN2CCC1CC2
inactive: Potency [7]

[O]=[Cr](=[O])([OH])[O][Cr](=[O])(=[O])[OH]
active: Potency [8] 4.47 µM

CCN(CC)C(=O)/C(Cl)=C(\C)OP(=O)(OC)OC
inactive: Potency [7]

C[N+]1(C)CCCCC1COC(=O)C(O)(c1ccccc1)c1ccccc1 (stereo not drawn)
inactive: Potency [7]

CC[N+](C)(CC)CCOC(=O)C(O)(c1ccccc1)c1ccccc1
inactive: Potency [7]

CCCN(CCC)[C@@H]1CCc2cccc(O)c2C1
-3.45%: viability change [14]
inactive: outcome [1] | Potency [9] | Potency [10] | Potency [11] | Potency [12] | Potency [13] | activation [2] 0.5% | Potency [14] | outcome [15] | outcome [3] | Potency [5] | Potency [16] | Potency [17] | Potency [18]

CC1OC1P(=O)(O)O (stereo not drawn)
inactive: outcome [1] | outcome [6] | activation [2] -2.75% | outcome [3] | Potency [5]

ClCC1CO1 (stereo not drawn)
inactive: Potency [7]

N#CC(C#N)=Cc1cc(O)c(O)c(O)c1
inactive: outcome [1] | outcome [6] | Potency [7] | activation [2] 0.188% | outcome [3]

COc1cc(CC(C)N)c(OC)cc1I (stereo not drawn)
inactive: outcome [1] | outcome [6] | Potency [9] | Potency [10] | Potency [11] | Potency [12] | activation [2] 0.562% | Potency [14] | outcome [15] | outcome [3] | Potency [5] | Potency [16] | Potency [17] | Potency [18]
-12.3%: viability change [14]

NC(N)=NOCC[C@H](N)C(=O)O
inactive: outcome [1] | Potency [9] | Potency [10] | Potency [11] | Potency [12] | Potency [13] | activation [2] -0.375% | Potency [14] | outcome [15] | outcome [3] | Potency [16] | Potency [17] | Potency [18] | outcome [4]
10.2%: viability change [14]

CC(=O)O[C@H]1CC[C@H]2[C@@H]3CCC4=CC(=O)CCC4=C3C=C[C@]12C
inactive: Potency [7]

O=C1CN(O)C(c2ccccc2)=c2cc(Cl)ccc2=N1
inactive: Potency [7]

NCC(O)c1cccc(O)c1 (stereo not drawn)
inactive: Potency [7]

CCON=O
inactive: Potency [7]

C[N+]1(C)CCN(c2ccccc2)CC1
-2.09%: viability change [14]
inactive: outcome [1] | Potency [9] | Potency [10] | Potency [11] | Potency [12] | Potency [13] | activation [2] 0.438% | Potency [14] | outcome [15] | outcome [3] | Potency [16] | Potency [17] | Potency [18] | outcome [4]

O=[N+]([O-])C(Br)(CO)CO
active: Potency [7] 8.91 µM

CC1CCC(C(C)C)C(OC(=O)c2ccccc2N)C1 (stereo not drawn)
inactive: Potency [7]

CCNC(=O)[C@H]1O[C@@H](n2cnc3c(N)ncnc32)[C@H](O)[C@@H]1O
inactive: outcome [19] | Potency [9] | Potency [10] | Potency [11] | Potency [13] | outcome [15] | Potency [16] | Potency [17] | Potency [18] | outcome [4]

CC(N)Cc1c[nH]c2ccc(OCc3cccs3)cc12 (stereo not drawn)
inactive: Potency [10] | Potency [11] | Potency [12] | Potency [13] | activation [2] 3.5% | Potency [14] | outcome [15] | outcome [3] | Potency [5] | Potency [17] | Potency [18] | outcome [4]
-4.81%: viability change [14]

Clc1ccccc1Cl
inactive: Potency [7]

Nc1ccc(CCN2CCN(c3cccc(C(F)(F)F)c3)CC2)cc1
0.0372%: viability change [14]
inactive: outcome [1] | Potency [9] | Potency [10] | Potency [12] | Potency [13] | activation [2] 2.19% | Potency [14] | outcome [15] | outcome [3] | Potency [16] | Potency [17] | Potency [18] | outcome [4]

CC(=O)OCC1=C(C(=O)O)N2C(=O)[C@@H](NC(=O)CCC[C@@H](N)C(=O)O)[C@H]2SC1
inactive: Potency [9] | Potency [11] | Potency [12] | Potency [14] | outcome [15] | Potency [16] | Potency [17] | Potency [18] | outcome [4]
1.57%: viability change [14]

CN1C2CCC1CC(OC(c1ccccc1)c1ccc(Cl)cc1)C2 (stereo not drawn)
inactive: outcome [6] | activation [2] 8.88% | outcome [3] | Potency [5]

CN1CC[C@@]2(C)c3cc(OC(=O)Nc4ccccc4)ccc3N(C)[C@@H]12
-13.9%: viability change [14]
inactive: Potency [9] | Potency [10] | Potency [11] | Potency [12] | Potency [13] | Potency [14] | outcome [15] | Potency [16] | Potency [17] | Potency [18] | outcome [4]

C[C@]12CCC(=O)C[C@@H]1CC[C@@H]1[C@@H]2CC[C@]2(C)[C@@H](O)CC[C@@H]12
inactive: Potency [7]

O=P(O)(O)C(Cl)(Cl)P(=O)(O)O
inactive: outcome [1] | outcome [6] | Potency [7] | activation [2] -0.25% | outcome [3] | Potency [5] | outcome [4]

CNC(=O)Oc1ccccc1C(=O)Nc1ccccc1
inactive: Potency [7]

N#CN
inactive: Potency [7]

[Cl-].[Cl-].[Hg+2]
active: Potency [7] 8.91 µM

CCCN1CCCC2Cc3[nH]ncc3CC21 (stereo not drawn)
inactive: outcome [1] | activation [2] -0.5% | outcome [3]

C[N+]1(C)CCC(OC(=O)C(c2ccccc2)c2ccccc2)CC1
inactive: outcome [1] | outcome [6] | activation [2] 0.125% | outcome [3] | Potency [5] | outcome [4]
